Screening data: PubChem BioAssay, National Center for Advancing Translational Sciences (NCATS)
D2 PAM-1 = positive allosteric modulators of human D2 dopamine receptor; P14416; HEK293 T-REx D2, calcium flux, EC20 dopamine potentiation; potentiation, % at 10 µM; hit rate 0.34% among 340,000; AID 485347;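 active = potentiation over 3 SD above the plate norm, cut at about 30% in these data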; also: 0% is about no effect
Target sequence (P14416 whole entry, looked up): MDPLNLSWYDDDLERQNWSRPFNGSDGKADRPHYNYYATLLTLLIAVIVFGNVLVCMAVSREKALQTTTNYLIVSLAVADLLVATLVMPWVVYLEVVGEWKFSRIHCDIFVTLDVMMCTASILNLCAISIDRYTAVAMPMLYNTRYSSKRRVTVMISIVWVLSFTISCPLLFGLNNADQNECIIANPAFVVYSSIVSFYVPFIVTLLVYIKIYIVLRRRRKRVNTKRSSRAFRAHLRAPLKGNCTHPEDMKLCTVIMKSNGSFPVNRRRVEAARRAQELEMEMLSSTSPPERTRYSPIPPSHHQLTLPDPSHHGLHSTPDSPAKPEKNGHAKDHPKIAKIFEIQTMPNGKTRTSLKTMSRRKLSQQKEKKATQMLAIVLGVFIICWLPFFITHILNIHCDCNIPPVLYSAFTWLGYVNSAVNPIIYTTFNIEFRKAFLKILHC
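Tetracycline-induced Hek293 Trex D2 cells, force-coupled to calcium, loaded with no-wash calcium dye. Compound added with 180 s kinetic read for agonism, then EC20 dopamine and a further 180 s read for potentiation.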
D2 ag-1 = agonists of human D2 dopamine receptor (beta-arrestin) | hit rate 0.084% among 360,000 | DiscoveRx PathHunter D2 beta-arrestin, luminescence, 90 min; 100% = 57 uM dopamine signal | activation, % (concentration not given with the values) | AID 624465; in the data active = activation above about 40%; inconclusive = between about 15% and that limit
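Agonist mode: compounds alone added to overnight-plated D2 PathHunter cells for 90 min at 37 C, with 57 uM final dopamine (EC100) defining full response. Beta-arrestin recruitment detected by chemiluminescent reagent, read after 1 h at ambient temperature.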
D2 ag-2 = agonists of human D2 dopamine receptor; HEK293 T-REx D2 cells, calcium flux agonist mode; hit rate 0.53% among 340,000; P14416; activation, % at 2 µM;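 active = activation over 3 SD above normal in the single-dose calcium agonist read, cut at about 30% in these data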; also: 0% is about no effect
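In this primary screen, compounds producing a positive calcium signal within 180 s of addition to tetracycline-induced, force-coupled HEK293 Trex D2 cells are flagged; cells are dye-loaded with a no-wash calcium kit beforehand.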
D2 PAM-2 = potentiates the human D2 dopamine receptor allosterically; DiscoveRx D2 beta-arrestin cells, luminescence, 90 min; 100% = 57 uM dopamine signal; hit rate 0.23% among 360,000; P14416; potentiation, % (concentration not given with the values); AID 624464; in the data active = potentiation above about 50%; inconclusive = mostly about 30% to 49%
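PathHunter D2 cells, attached overnight at 37 deg C, received compound in DMSO plus dopamine at EC20 (50 nM final) for 90 min at 37 deg C. Beta-arrestin recruitment was read as luminescence after 1 h with detection reagent at ambient temperature.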
D2 antag = D2 dopamine receptor (human) antagonism; P14416; HEK293 TREx D2 cells, calcium flux, dopamine EC80; inhibition, % at 10 µM; hit rate 2% among 340,000; AID 485344; in the data active = inhibition above about 30%; inactive = below that, where a call was filed; also: 0% is about no effect
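Calcium flux kinetic readout in an inducible HEK293 TREx D2 line plated overnight at 30 C. After 180 s compound exposure, an EC80 dopamine challenge follows with another 180 s kinetic read to detect antagonism.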
* marks the source's active call; other numbers are inactive results; ? = inconclusive; nt = no result given. Compounds with a hit are over-represented: about 2.4% of the library has one in this group of screens.

SMILES	D2 PAM-1	D2 ag-1	D2 ag-2	D2 PAM-2	D2 antag
COc1ccc(CCNc2c(C)c(C)nc3ncnn23)cc1	43*	0	1	-1	-19
CCN(CC)c1ccc(NC(=O)CCS(=O)(=O)c2cc3c(cc2Cl)NC(=O)CO3)c(C)c1	-12	nt	0	nt	nt
Cc1sc2ncnc(NCC(c3ccco3)N3CCCC3)c2c1C (stereo not drawn)	-8	-4	-2	-26	32*
CNS(=O)(=O)c1ccc(N=Cc2c(C)[nH]n(-c3ccc(C)cc3C)c2=O)cc1	-7	-3	1	1	42*
Nc1c2c(nc3ccn(-c4ccccc4)c(=O)c13)CCCCC2	-11	-1	1	-16	6
Cc1ccc(S(=O)(=O)CC(=O)c2ccc([N+](=O)[O-])cc2)cc1	-3	1	1	0	11
N#Cc1ccc(Sc2ccccn2)c([N+](=O)[O-])c1	11	4	0	3	38*
CN(C(=S)Nc1cccnc1)c1ccc(O)cc1	nt	11	nt	64*	nt
O=C(Cc1ccccc1)NCC(=O)N1CCCC1	5	-3	2	-6	35*
C/C(O)=C(/C=Nc1ccccc1)C(=O)Nc1ccccc1	11	-3	1	-1	33*
O=C(NCCCNC(=O)c1c(F)cccc1F)c1c(F)cccc1F	4	-1	0	-8	-3
Cc1c(N(C)S(=O)(=O)c2cccc(C(=O)NCc3cccnc3)c2)c(=O)n(-c2ccccc2)n1C	nt	0	nt	3	nt
O=C(Cn1c2[n+](c3ccc(C(F)(F)F)cc31)CCCCC2)c1cccc([N+](=O)[O-])c1	-22	-8	1	-20	35*
O=S(=O)(c1ccccc1)N1N=C(c2cccs2)CC1c1ccc(Br)cc1 (stereo not drawn)	35*	-1	0	-14	13
Cc1ccc(S(=O)(=O)N(C)C)cc1NC(=O)CSc1ncc(C(F)(F)F)cc1Cl	-39	1	1	-6	37*
COC(=O)Cc1ccc(NC(=S)NNC(=O)C2CC2)cc1	5	-6	1	-10	-8
Cc1nn(Cc2ccc([N+](=O)[O-])cc2)c(=O)n1-c1ccc(F)cc1	17	-3	0	-14	-17
CCNc1nc(NC(C)(C)C)nc(N(C#N)CC)n1	31*	-1	1	-8	-26
CCOC(=O)C(NC(=O)c1ccccc1)(Nc1cc(C)on1)C(F)(F)F (stereo not drawn)	7	-4	0	-4	31*
COc1cc(-c2cc(C(=O)Nc3c(Cl)cc(Cl)cc3Cl)c3ccccc3n2)cc(OC)c1OC	7	-5	0	-14	5
COc1ccc(-c2noc(CNC(=O)c3ccco3)n2)cc1	6	nt	1	nt	nt
Cc1nc2c(o1)C(=O)c1ccccc1C2=Nc1ccccc1	nt	?	nt	51*	nt
Cc1ccccc1C(=O)OCCN(C)Cc1ccccc1	-21	-5	-2	-16	32*
CCc1ccccc1NC(=O)Cn1c(C(=O)OC)cc2oc(C)cc21	12	nt	0	nt	nt
Cc1ccc(S(=O)(=O)NC(C)C(=O)NC(C)c2cccs2)cc1 (stereo not drawn)	32*	-3	0	-3	-1
SMILES	D2 PAM-1	D2 ag-1	D2 ag-2	D2 PAM-2	D2 antag
Brc1ccccc1OCCCCCN1CCOCC1	-15	1	0	-25	36*
CCN(CC(=O)Nc1ccc(C)c(S(=O)(=O)N2CCOCC2)c1)Cc1ccccc1	-7	-2	0	-15	10
CCCCOC(=O)C1[C@H]2C(=O)N(Cc3cccs3)C[C@]23C=C[C@H]1O3 (stereo partly drawn)	16	4	2	1	0
Cc1ccccc1NC(=O)c1nc(-c2ccncc2)no1	-1	nt	0	nt	nt
COc1cc(N=c2c([N+](=O)[O-])nn(-c3ccc4c(c3)OCCO4)n2O)cc(OC)c1	-2	9	1	68*	1
O=S(=O)(c1ccccc1)N1CCCN(S(=O)(=O)c2ccccc2)CC1	-4	4	0	-10	3
C=CCN(C(=O)CNC(=O)c1ccco1)C(C(=O)NC1CCCCC1)c1ccccc1F (stereo not drawn)	38*	-4	0	-7	-7
CCc1ccc(S(=O)(=O)c2cn(CC)c3cc(N4CCCCC4)c(F)cc3c2=O)cc1	4	nt	0	nt	nt
Cc1cc(C)c(C)c(S(=O)(=O)N[C@@H](C)C(=O)OCc2cc(=O)n3cc(Br)ccc3n2)c1C	2	1	0	?	-1
COc1ccccc1NC(=O)NCC(=O)Nc1ccc(F)c(F)c1	nt	-2	nt	-12	nt
O=C(CSc1ncccn1)NCc1ccc(Cl)cc1	-3	-3	0	-2	36*
O=C(CSc1n[nH]c(-c2ccc(S(=O)(=O)N3CCCCC3)cc2)n1)Nc1nccs1	0	0	1	-2	39*
Cc1nc(-c2ccccc2)sc1-c1n[nH]c(=S)n1C	41*	2	1	-17	-5
COc1ccc(-c2cc3nc(C)cc(N4CC(C)CC(C)C4)n3n2)cc1 (stereo not drawn)	40*	-1	0	-2	-16
COc1cc2c(cc1NC(=O)C(C)OC(=O)c1ccc(S(=O)(=O)Nc3ccccc3Cl)cc1)oc1ccccc12 (stereo not drawn)	2	2	0	-2	-4
COc1ccc(NC(=O)N2CCC(C(=O)c3ccc(F)cc3)CC2)cc1	8	1	0	-15	-15
Cc1ccc(S(=O)(=O)Cc2nc(-c3ccc(C(=O)NCc4ccccc4F)cc3)oc2C)cc1	5	nt	0	nt	nt
CC(C)c1ccc(NC(=O)C2CC(=O)N=C(N)S2)cc1 (stereo not drawn)	20	?	0	109*	-3
COc1ccc(OC2CCN(C(=O)Nc3ccc(C)cc3)CC2)cc1	-13	-8	1	-21	50*
CCN1C(=S)SC(=O)C1=C1C=C(C)OC(C)=C1	4	-1	2	-1	57*
CCCCC(=O)Nc1nc2c(s1)COc1ccccc1-2	-5	-1	3	-4	52*
COc1ccccc1CN1CCN(Cc2nc(-c3ccc(C)cc3)oc2C)CC1	-6	-4	0	-5	-1
CSc1ccc(/C=C(\C(=O)O)c2ccc(S(=O)(=O)N3CCCC3)s2)cc1	4	9	0	0	36*
Cc1ccc2nc(-c3ccc(Cl)c(NC(=O)COc4ccc(C(C)C)cc4)c3)oc2c1	-1	nt	0	nt	nt
CCn1c(SCC(=O)Nc2cc3oc4ccccc4c3cc2OC)nnc1-c1cccs1	-15	12	37*	0	45*
CC1CN(CCCCN2C(=O)c3ccccc3C2=O)CC(C)O1 (stereo not drawn)	3	-1	2	-11	40*
Cc1ccccc1Cn1c(C)c(CNCCCc2ccccc2)c(C(=O)O)c1C	1	nt	0	nt	nt
CCOC(CNC(=O)Cn1nc(Cc2ccncc2)c2ccccc2c1=O)OCC	10	1	0	3	-5
